Shown are actives, neighbours in structure and some others; about 19% of the full set was active somewhere.
DT40 TDP1 CPT: growth inhibition of DT40 Tdp1-/-;hTDP1 cells with camptothecin (screen for TDP1 inhibitors); Potency, µM (doses to about 46.2 µM), most hits filed as inhibitors; chicken DT40 Tdp1-/-;hTDP1 cells + 20 nM CPT, ATP luminescence, 48 h; 420,000 compounds, 12% hits; further: nearly all actives have a fitted effect of over 55% in size
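Chicken DT40 Tdp1-/- cells stably complemented with human TDP1 were seeded at 400 cells/well in medium containing 20 nM camptothecin, exposed to pin-transferred compounds, and grown at 37 °C for at least 48 hr. Viability was read as ATP luminescence.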
ELG1 repair inh: ELG1-dependent DNA repair inhibition; HEK293T ELG1-luciferase reporter, luminescence, 16 h; DNA damage induced by 5-fluorouridine; Potency, µM (series often up to 46.1 µM), usual class: inhibitors; 330,000 compounds, 2.3% hits; AID 504467; further: nearly all actives have a fitted effect of over 55% in size
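Reporter activity after DNA damage by 5-fluorouridine is monitored. Compound-treated cells incubate 16 hr at 37 °C, then ONE-Glo is added for 30 min before luminescence reading.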
HT1080 IDH1KD tx: kills HT-1080 cells with IDH1 knockdown; HT-1080 IDH1 knockdown viability, ATP luminescence, 48 h; Potency, µM (highest dose often 46.1 µM), hits mostly cytotoxic; 360,000 compounds, 2% hits; AID 686971
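Using the IDH1-knockdown HT-1080 line run in the same batch and compound series as the NT line, viability after 48 h at 37 °C was determined by CellTiter-Glo luminescence and expressed as % activity.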
TDP1 cell noCPT: qHTS for Inhibitors of human tyrosyl-DNA phosphodiesterase 1 (TDP1): qHTS in cells in absence of CPT; DT40 Tdp1-/- hTDP1 cells, no CPT, ATP luminescence, 48 h; Potency, µM (series often up to 46.2 µM), usual class: inhibitors; 420,000 compounds, 15% hits; further: nearly all actives have a fitted effect of over 55% in size
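Luminescent ATP content (CellTiter-Glo) served as the growth readout. Knockout chicken DT40 cells expressing human TDP1 were exposed to compounds without camptothecin for a minimum 48 hr at 37 °C.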
HT1080NT lethal: kills 2HG-producing HT-1080-NT fibrosarcoma cells; HT-1080-NT fibrosarcoma viability, CellTiter-Glo ATP luminescence, 48 h; Potency, µM (doses to about 46.1 µM), hits mostly cytotoxic; 360,000 compounds, 1.6% hits;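 further: NT is the 2HG producing partner of a matched IDH1 knockdown line; nearly all actives have a fitted effect of over 55% in size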
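A 48-hour cytotoxicity screen used HT-1080-NT cells plated 2 hours before compound delivery. ATP-based CellTiter-Glo luminescence measured viability, normalized to DMSO and no-cell controls.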
IL1B secr inh: inflammasome signaling inhibition, IL-1 beta readout; activity change, % at 57.5 µM; AID 743279; 360,000 compounds, 4.7% hits; THP-1 LPS/ATP IL-1B secretion, AlphaLISA, 16 h; stronger effect = lower value; in the data active means activity change below about -50%; inconclusive means mostly about -30% to -49%
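Secreted IL-1B measured by AlphaLISA bead assay after 16 h compound exposure of THP-1 cells; compounds (final up to 57.5 uM) added 1 h before LPS (250 ng/mL) and ATP (1.25 mM) stimulation; lower signal means less secretion.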
Of the large screens only hits and unclear results are named; the others gave an inactive call; ! = a repeat was not active. Unless noted, the call rests on the fitted dose curve; in most records, active means well fitted curve in the direction sought with a large enough effect; inconclusive means small, poorly fitted or top-dose-only effect, or another doubt; inactive means no such curve, though single readings can be large; an effect the other way counts as inactive or inconclusive.

Cc1ccc(Cn2c(CCNc3nc(-c4ccc(Cl)c([N+](=O)[O-])c4)cs3)nc3cc(C(=O)NCCCO)ccc32)cc1	DT40 TDP1 CPT 10µM, HT1080 IDH1KD tx inconclusive, TDP1 cell noCPT 13µM, HT1080NT lethal inconclusive (no result: ELG1 repair inh)
COc1ccc(NC(=O)c2csc3c2CCCCC3)c(OC)c1	TDP1 cell noCPT inconclusive, IL1B secr inh -175
CC1C(=O)C(C)C(c2cc(Cl)ccc2O)NC1c1cc(Cl)ccc1O (stereo unspecified)	DT40 TDP1 CPT inconclusive, ELG1 repair inh inconclusive, HT1080 IDH1KD tx 23µM, HT1080NT lethal 16µM, IL1B secr inh -75
Cc1ccc2c(c1)C1(C(=O)N2)N2CCCC2C(C(=O)c2ccc3ccccc3c2)C12C(=O)Nc1ccccc12 (stereo unspecified)	DT40 TDP1 CPT 16µM, HT1080 IDH1KD tx inconclusive, TDP1 cell noCPT inconclusive, HT1080NT lethal inconclusive, IL1B secr inh -86 (no result: ELG1 repair inh)
CCOC(=O)Nc1ccc(=O)n(Cc2c(Cl)cccc2Cl)c1	none
COC(=O)N1CCc2c(sc(NC(=O)C3COc4ccccc4O3)c2C(N)=O)C1 (stereo unspecified)	DT40 TDP1 CPT 15µM, ELG1 repair inh inconclusive, TDP1 cell noCPT 16µM
COc1ccc(-n2c3c(cc(C(=O)Nc4cccc(C)n4)c2=O)C(=O)CC(C)(C)C3)cc1	none
COc1ccc(CCCNC(=O)C2(C)Cc3c(-c4ccc(C(N)=O)cc4)ccnc3O2)cc1 (stereo unspecified)	DT40 TDP1 CPT inconclusive, TDP1 cell noCPT inconclusive (no result: ELG1 repair inh)
CCCCN=C1NN=C(c2ccc(C)c(C)c2)CS1	DT40 TDP1 CPT inconclusive, ELG1 repair inh inconclusive, TDP1 cell noCPT inconclusive, IL1B secr inh inconclusive
COc1ccc(NC(=O)c2ccc3c(c2)CCN3S(=O)(=O)c2ccccc2)c(OC)c1	DT40 TDP1 CPT inconclusive, TDP1 cell noCPT inconclusive
O=C(c1ccc2ncsc2c1)N1CCN(c2ccc(O)cc2)CC1	DT40 TDP1 CPT inconclusive, ELG1 repair inh inconclusive, TDP1 cell noCPT 21µM
COc1cc(C(C)=NNC(=O)c2ccncc2)ccc1O	none (no result: ELG1 repair inh)
Cc1ccc(CNC(=O)c2c(-c3ccccc3Cl)noc2C)cc1	DT40 TDP1 CPT inconclusive, TDP1 cell noCPT inconclusive
OC1(CN2CCOCC2)C2CN3CCN(C2)CC1(c1ccccc1)C3 (stereo unspecified)	DT40 TDP1 CPT 29µM, TDP1 cell noCPT inconclusive
Cc1ccc(-n2c(SCC(=O)N3CCCc4ccccc43)nnc2-c2cccnc2)c(C)c1	DT40 TDP1 CPT inconclusive, TDP1 cell noCPT 23µM
COc1ccc(-c2nc3cnc(N4CCOCC4)nc3n(C)c2=O)cc1	none (no result: ELG1 repair inh, HT1080 IDH1KD tx, HT1080NT lethal, IL1B secr inh)
CCN1CCN(C(=S)Nc2ccccc2Cl)CC1	DT40 TDP1 CPT 11µM, TDP1 cell noCPT inconclusive
COc1cc2c(cc1OC)CN(C(=O)CCNC(=O)c1ccccc1Cl)CC2	none
COc1cccc(C(=O)Nc2ccc3nc(SCC(=O)N4CCOCC4)sc3c2)c1	DT40 TDP1 CPT 15µM, TDP1 cell noCPT 13µM (no result: ELG1 repair inh, HT1080 IDH1KD tx, HT1080NT lethal, IL1B secr inh)
CC1=C(C(=O)Nc2cccc(C)c2C)C2(CCCCC2)OC1=O	none (no result: ELG1 repair inh, HT1080 IDH1KD tx, HT1080NT lethal, IL1B secr inh)
CCc1cccc(CC)c1NC(=O)c1ccc2c(c1)CCN2S(=O)(=O)c1ccccc1	none (no result: ELG1 repair inh, HT1080 IDH1KD tx, HT1080NT lethal, IL1B secr inh)
COCCNC(=O)CSc1nc(-c2ccccc2)[nH]c1-c1ccc(OC)cc1	TDP1 cell noCPT inconclusive (no result: ELG1 repair inh, HT1080 IDH1KD tx, HT1080NT lethal, IL1B secr inh)
Cn1c(SCc2ccc(C#N)cc2)nnc1-c1ccncc1	none
COC(=O)c1ccccc1S(=O)(=O)N1CCC(c2nc3ccccc3o2)CC1	ELG1 repair inh inconclusive, TDP1 cell noCPT inconclusive

Screens (PubChem)
